This note sets out measurements from PubChem BioAssay (NCI).

Among the test systems are NCI-H23 lung; NCI-H226 lung; NCI-H322M lung; HOP-62 NSCLC; NCI-H460 lung; NCI-H522 lung; A549/ATCC NSCLC; 786-0 renal; COLO 205 colon.
Assay in all cases: NCI-60 one-dose screen, 48 h (100 = growth as untreated, 0 = no growth, -100 = all killed)
Details in all cases: 10 µM unless noted

Compounds without any hit were thinned out: in the full panel of roughly 83,000, 20% have a hit.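 The endpoint reported here, percent growth, reads 100 for growth as untreated, 0 for no net growth and -100 for all cells dead.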 Unmarked numbers belong to inactive results. Activity calls are given as the source filed them. The calls were made as follows: active = growth percent below 10; inactive = the rest.

For the molecule `c1n[nH]cc1-c1nc2ccc3[nH]ncc3c2c2c1CCCC2`, the growth in the assay on NCI-H23 lung is 19%; with NCI-H226 lung it was 29.1%; in the assay on NCI-H322M lung it was 31.1%; with HOP-62 NSCLC, 14.7%; in the assay with NCI-H460 lung, 9.2% (active); with NCI-H522 lung, 2.99% (active). The growth is 15.7% in the assay with A549/ATCC NSCLC, 16.9% in the assay on 786-0 renal and 8.98% (active) in the assay with COLO 205 colon.
For the molecule `O=C(NNc1nc2cc(F)c(F)cc2n2c(CN3CC4CNCC4C3)ccc12)c1cnccn1` (configuration not stated), the growth is 26.7% in the assay with NCI-H23 lung; 16.8% in the assay with NCI-H226 lung; 26.7% in the assay on NCI-H322M lung; 10.8% in the assay on HOP-62 NSCLC; 1.73% (active) in the assay with NCI-H460 lung; 11.2% in the assay with NCI-H522 lung. Also, the growth with A549/ATCC NSCLC was 16.9%; with 786-0 renal, 16.5%; with COLO 205 colon, 11.4%.
Consider `COc1cc(Cn2cc3c(c2)-c2onc(CN4CCOCC4)c2CC3)cc(OC)c1OC`, for which the growth in the assay on NCI-H23 lung is 94.6%; in the assay on NCI-H226 lung, 87.1%; in the assay on NCI-H322M lung, 100%; in the assay with HOP-62 NSCLC, 95.6%; with NCI-H460 lung, 111%; in the assay with NCI-H522 lung, 86%. In addition, the growth in the assay with A549/ATCC NSCLC was 101%; with 786-0 renal it was 100%; in the assay on COLO 205 colon it was 114%.
On to `N#Cc1ccccc1Cn1c2nc(=N)c3ccccc3c-2nc2ccccc21`, for which the growth was 52.4% in the assay with NCI-H23 lung; 61.3% in the assay on NCI-H226 lung; 66% in the assay with NCI-H322M lung; 62.2% in the assay with HOP-62 NSCLC; 22.1% in the assay with NCI-H460 lung; 59.7% with NCI-H522 lung. In addition, the figures for the growth with A549/ATCC NSCLC, with 786-0 renal and in the assay on COLO 205 colon were 44.3%, 80.3% and 3.63% (active), respectively.
For the molecule `COc1ccc(Cn2cc3c(c2-c2cc(OC)c(OC)c(OC)c2)CCc2c(CN4CCOCC4)noc2-3)cc1`, the growth in the assay with NCI-H23 lung was 9.12% (active); in the assay with NCI-H226 lung, 57.9%; with NCI-H322M lung, 52.7%; with HOP-62 NSCLC it was 45%; in the assay with NCI-H460 lung it was 8.85% (active); in the assay with NCI-H522 lung, 12.3%. Also, the growth in the assay with A549/ATCC NSCLC was 32.9%; in the assay on 786-0 renal, 55.4%; in the assay with COLO 205 colon, 14.9%.
`Nc1nc(-c2cccc([N+](=O)[O-])c2)c(N=Nc2cccc([N+](=O)[O-])c2)s1`: the growth in the assay on NCI-H23 lung is -25.6% (active); in the assay with NCI-H226 lung, 14.9%; with NCI-H322M lung, 64.6%; in the assay on HOP-62 NSCLC, 16.5%; in the assay with NCI-H460 lung, 4.2% (active); with NCI-H522 lung, -12% (active). Further, the growth is 17.5% with A549/ATCC NSCLC, -70.4% (active) in the assay on 786-0 renal and 106% with COLO 205 colon.
Turning to `COc1ccc(C(=O)CSc2nc3c(c(Nc4ccc(S(N)(=O)=O)cc4)n2)CCCC3)cc1`, the growth is 88.1% in the assay on NCI-H23 lung; 98% in the assay on NCI-H226 lung; 107% in the assay on NCI-H322M lung; 115% in the assay with HOP-62 NSCLC; 91.2% in the assay with NCI-H460 lung; 91.4% in the assay on NCI-H522 lung. In addition, the growth in the assay with A549/ATCC NSCLC was 92.7%; in the assay with 786-0 renal, 101%; in the assay on COLO 205 colon, 108%.
With `CNC(=O)c1cc(Oc2ccc3nc(NC(=O)c4ccc(N5CCOCC5)c(C(F)(F)F)c4)sc3c2)ccn1`, the growth was 78.9% in the assay on NCI-H23 lung; 91.5% in the assay with NCI-H226 lung; 91.7% in the assay with NCI-H322M lung; 90.5% in the assay on HOP-62 NSCLC; 68.8% in the assay with NCI-H460 lung; 77.9% in the assay on NCI-H522 lung. Also, the growth in the assay on A549/ATCC NSCLC is 80.5%; in the assay on 786-0 renal it was 47.1%; in the assay with COLO 205 colon, 102%.
As to `NC(N)=Nc1ccc(Oc2cccc(Nc3cccc(C(F)(F)F)c3)c2)cn1`, the growth was -2.6% (active) in the assay on NCI-H23 lung; 20.1% in the assay on NCI-H226 lung; 14.7% with NCI-H322M lung; 3.3% (active) in the assay on HOP-62 NSCLC; -76.8% (active) with NCI-H460 lung; -34.6% (active) with NCI-H522 lung. The results for the growth in the assay on A549/ATCC NSCLC, with 786-0 renal and in the assay with COLO 205 colon were 35.8%, 33.7% and -47.3% (active), respectively.
For `Cc1ccc(-c2nnc(SCc3ccc(O)c4ncccc34)o2)cc1`, the growth was 27.9% with NCI-H23 lung; 45.2% with NCI-H226 lung; 26.3% in the assay with NCI-H322M lung; 19.7% with HOP-62 NSCLC; 2.77% (active) in the assay with NCI-H460 lung; 26.6% in the assay on NCI-H522 lung. Also, the values for the growth in the assay on A549/ATCC NSCLC, with 786-0 renal and in the assay with COLO 205 colon were 24.7%, 24.5% and 88.2%, respectively.
Regarding `COc1ccc([C@@H]2[C@@H](O)C(=O)N2c2cc(OC)c(OC)c(OC)c2)cc1F`, the growth in the assay on NCI-H23 lung was 15.9%; in the assay on NCI-H226 lung, 36.9%; in the assay with NCI-H322M lung, 52.4%; with HOP-62 NSCLC, 28.3%; in the assay with NCI-H460 lung it was 2.68% (active); with NCI-H522 lung it was -49.6% (active). For the same molecule, the growth was 20.2% with A549/ATCC NSCLC, 10% in the assay with 786-0 renal and -79.8% (active) in the assay on COLO 205 colon.
For `Cc1[nH]c(C(=O)Nc2ccccc2OCc2cccc(C(=O)N3CCC[C@@H](N)C3)c2)c(Cl)c1Cl`, the growth is -80.6% (active) in the assay on NCI-H23 lung; -67.4% (active) in the assay on NCI-H226 lung; -94.3% (active) with NCI-H322M lung; -60.4% (active) in the assay on HOP-62 NSCLC; -73.7% (active) in the assay with NCI-H460 lung; -66.5% (active) in the assay on NCI-H522 lung. The growth with A549/ATCC NSCLC is -77% (active); in the assay with 786-0 renal it was -72.6% (active); in the assay on COLO 205 colon, -64% (active).
Turning to `C#CCC#CCN1CCC[C@H]1C(=O)NCC(=O)OC`, the growth is 96.7% with NCI-H23 lung; 104% in the assay on NCI-H226 lung; 101% with NCI-H322M lung; 104% in the assay on HOP-62 NSCLC; 112% in the assay on NCI-H460 lung; 100% in the assay on NCI-H522 lung. The results for the growth in the assay on A549/ATCC NSCLC, in the assay with 786-0 renal and in the assay on COLO 205 colon were 97.6%, 101% and 114%, respectively.
